Source: PubChem BioAssay AID493085 (Broad Institute, 2011)
Among all 2,400 compounds or so, about 360 (15%) were called active. Roughly 5% stayed inconclusive and do not appear here.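 How the source made its calls: active means falling-signal curve with half-maximal concentration at or below ten times the top tested dose; inconclusive means flat fit at 30 to 70% inhibition, or poor fit; inactive means signal rise, flat within 30%, or potency beyond limit.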 Only a sample is shown. Results with a measured potency or affinity are listed apart.

Assay: Tet-On RFP internal-standard readout, HSF1 screen, dose response, cell-based, NIH3T3 R4, HSE-GFP and Tet-On RFP, cherry-pick, set 3 (AID 493085);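 further: cells heat shocked 2 h at 42 °C with doxycycline to induce reporters; 0% = neutral control wells and -100% = didemnin B control at 400 nM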
Conditions: NIH3T3 R4 HSE-GFP/Tet-RFP reporter, fluorescence, 48 h; series mostly up to 19.5 µM; activity change, negative = inhibition: at the top concentration

Activity change, negative = inhibition, inactive:
O=C1c2ccccc2C(O)N1c1ccccc1 (configuration not stated) -5%
Cc1ccnc(N2CCCC(C(=O)NCc3cccs3)C2)n1 (configuration not stated) -3.11%
O=C(O)CCn1cc(/C=C2\NC(=S)N(c3ccccc3)C2=O)c(-c2ccc(Br)cc2)n1 -0.659%
Cc1noc(C)c1COc1ccc(C(=O)OCC(=O)Nc2c(C)n(C)n(-c3ccccc3)c2=O)cc1 -3.94%
COc1cccc(CNc2ccc(S(N)(=O)=O)cc2)c1OC -1.4%
COc1cc(/C=C/c2nc(N)nc(-c3ccccc3O)n2)cc(OC)c1OC 18.8%
CN=c1scc(-c2ccccc2F)n1/N=C/c1ccc[nH]1 -4.98%
Cc1cc(C)c(NC(=O)CSc2nnc(-c3ccncc3)n2Cc2ccco2)c(Cl)c1 -3.6%
CCOc1ccc(NCc2nnc(SCc3ccccc3Cl)n2-c2ccccc2)cc1 -11.4%
CCc1ccccc1-n1c(SCC(=O)Nc2ccc3c(c2)OCCO3)nc2[nH]ncc2c1=O -7.25%
CCOC(=O)Cn1c(CN2CCN(c3cccc(Cl)c3)CC2)nc2c1c(=O)[nH]c(=O)n2C -12.4%
CCCCn1c(=O)n(CC(=O)Nc2c(CC)cccc2CC)c(=O)c2c1nc(CO)n2CCC 6.15%
Cc1[nH]n(-c2ccccc2)c(=S)c1C=Nc1cccc([N+](=O)[O-])c1 -1.4%
CCOc1ccc(/C(O)=C2/C(=O)C(=O)N(CCCn3ccnc3)C2c2cccs2)cc1Cl (configuration not stated) 1.41%
Cc1ccc(S(=O)(=O)N2CCN(C(=O)c3cccc(F)c3)CC2)cc1 -8.47%
O=C(O)c1cc(-c2cccc3ccccc23)nc2ccccc12 -4.24%
Cc1nc(NC(C)c2ccccc2)sc1C(=O)Nc1ccccc1 (configuration not stated) 9.94%
CC(C)Sc1nc2sccc2c(=O)n1-c1ccccc1 11.3%
COc1cccc(C(=O)Nc2ccc(NC(=O)C3CC=CCC3C(=O)O)cc2)c1 (configuration not stated) 0.016%
CC(C)CN(CC(C)C)C(=S)NC1CCCCC1 -6.14%
O=[N+]([O-])c1ccc(N2CCN(Cc3ccc4c(c3)OCO4)CC2)nc1 -8.55%
COc1ccccc1NC(=O)c1ccc([N+](=O)[O-])o1 57.8%
Cc1c(C(=O)NCc2ccc3c(c2)OCO3)sc2nc(-c3ccccc3)cn12 -10%
O=C(NCc1ccc2c(c1)OCO2)c1cc2c(s1)CS(=O)(=O)C2 -6.5%
COc1cc(C(=O)Nc2ccccc2NC(=O)c2cc(OC)c(OC)c(OC)c2)cc(OC)c1OC 2.37%
Cc1cccc(NC(=O)CN2C(=O)N/C(=C/c3cc(C)n(C(C)C)c3C)C2=O)c1 -10.4%
CCn1c(COc2ccc(C)cc2)nnc1SCC(=O)Nc1ccc2c(c1)OCCO2 -7.64%
COc1ccccc1Nc1nc(NCCCN(C)C)nc(N)c1[N+](=O)[O-] -1.84%
CCN(C(=O)Cn1c([N+](=O)[O-])cnc1C)c1ccccc1 -16.7%
CC(C)(C)c1cnnn1-c1ccc(C(=O)CCl)cc1 3.34%
CC1(C)CC(=O)C2=C(C1)N(c1ccc(F)cc1)C(=O)CC2c1ccccc1 (configuration not stated) -4.86%
O=C(COC(=O)c1cnccn1)Nc1ccc(Cl)cn1 -5.03%
Cc1cc(C(=O)CSc2nnc3ccccn23)c(C)n1-c1ccccc1 0.992%
Cc1cc(C(=O)COC(=O)C2CC2)c(C)n1-c1ccc(F)cc1 4.63%
COc1ccc(C(=O)CSc2nc(C)cc(=O)[nH]2)cc1C -1.45%
CC1C=Cc2ccccc2N1C(=O)c1ccccc1 (configuration not stated) -3%
O=C(OCCN1CCN(c2ncc(C(F)(F)F)cc2Cl)CC1)c1ccc(Cl)cc1 -3.94%
CCN1CCN(c2cc(C)c3cc(NC(=S)N4CCCC(C)C4)ccc3n2)CC1 (configuration not stated) 6.67%
COc1cccc(CC2(CO)CCN(S(=O)(=O)c3ccc(OC)cc3OC)CC2)c1 1.79%
CC(C)CC(C(=O)Nc1cccc(O)c1)N1C(=O)c2ccccc2C1=O (configuration not stated) -0.424%
COCCN(C(=O)COC(=O)/C=C/c1ccc(C(F)(F)F)cc1)c1c(N)n(Cc2ccccc2)c(=O)[nH]c1=O 4.7%
Cc1ccccc1OCC(=O)Nc1ccc([N+](=O)[O-])cc1 -3.6%
Cc1ccccc1OCC(=O)OCC(=O)c1ccc(-c2ccccc2)cc1 -2.21%
CN(Cc1ccccc1)C(=O)CCn1c(=O)oc2ccccc21 -5.05%
Cc1ccc(S(=O)(=O)NC(C)(C)CSc2nncn2N)cc1 -12.4%
CC1(C)C=C2C(=NN(c3ccccc3)C(N)=C2C#N)CO1 0.55%
O=C(CCl)Nc1ccccc1C(=O)c1ccccc1 -3.67%
Fc1ccc(-n2cc(CNCCc3ccccn3)c(-c3ccccc3Cl)n2)cc1 6.35%
O=C(CN1CCN(C(=O)c2ccccc2)CC1)Nc1ncc(Br)cc1Br -7.04%
O=C(OCc1cc(=O)n2cc(Br)ccc2n1)C1COc2ccccc2O1 (configuration not stated) -10.6%
COc1ccc(CN(CCCN2CCOCC2)C(=O)Nc2cccc(Cl)c2)cc1OC 35.5%
CCOC(=O)Cc1cnc(NC(=O)c2ccccc2)s1 -10.8%
CCOC(=O)c1sc(NC(=O)Nc2ccccc2F)nc1C -5.42%
CN1CCN(c2ccc(NC(=O)c3ccc4ccccc4c3)cc2)CC1 5.25%
COc1ccc(C(C(=O)NC2CCCCC2)N(C(=O)CCl)c2cccc(Cl)c2)cc1 (configuration not stated) 54%
COc1ccc(C(C)NC(=S)NC2CCCCC2)cc1OC (configuration not stated) 17%
Cc1ccc(Cn2c(=N)n(CC(=O)c3ccccc3)c3ccccc32)cc1 -8.55%
CCCCSC1=C(C#N)C(c2ccccc2C)CC(=O)N1 (configuration not stated) -0.422%
O=C(CCc1ccccc1)Nc1cccc([N+](=O)[O-])c1 -1.97%
Cc1nc(-c2ccc(Cl)cc2)sc1C1(C)CC(c2ccc(Cl)cc2)=NO1 (configuration not stated) 5.7%
CN(C)c1nc(OCCNC(=O)COc2ccc(Cl)cc2Cl)nc(N(C)C)n1 -11.4%
Cc1cccc(C(=O)NC2CCN(C(=O)Nc3ccc(F)cc3)CC2)c1 -0.23%
C[n+]1c(/C=C/c2ccc3c(c2)OCO3)ccc2ccccc21 -0.328%
CCc1cc(C(=O)NCC(C)(C)N2CCOCC2)sc1C -5%
CCOc1ccc(NC(=O)c2cccnc2C(=O)O)cc1 3.13%
CCOC(=O)c1ccc(NC(=O)NS(=O)(=O)c2ccc(C)cc2)cc1 3.23%
N=C1C(c2nc3ccccc3[nH]2)=C(O)CN1c1ccc(CC(=O)O)cc1 13%
O=C(O)c1ccc(N2C(=O)CC(N3CCN(c4cccc(C(F)(F)F)c4)CC3)C2=O)cc1 (configuration not stated) 1.6%
O=C(NNc1nc2ccccc2s1)Nc1ccccc1 -0.841%
Cn1ccnc1Sc1cc(NCCCO)c([N+](=O)[O-])c2nonc12 -89.6%
COc1ccccc1Nc1ccc2nonc2c1[N+](=O)[O-] -4.82%
COc1ccc(NC(=S)Nc2ccc(Oc3ccccc3)cc2)cc1 11.4%
Cc1c(O)ccc2c(CC(=O)N[C@@H](Cc3ccc(O)cc3)C(=O)O)cc(=O)oc12 -0.067%
Cc1cc(=O)oc2c(C)c(OC(C)C(=O)NCCCN3CCOCC3)ccc12 (configuration not stated) 0.097%
Cc1cc(NC(=O)COc2coc(CN3CCN(c4ccccc4F)CC3)cc2=O)no1 -3.4%
CCOC(=O)c1cc(C#N)c(NCc2ccccc2)nc1C -8.53%
Cc1ccc(S(=O)(=O)CCC(=O)Nc2ccc(Br)cc2)cc1 -18.7%
O=C(O)c1cc(S(=O)(=O)Nc2ccc3c(c2)OCCO3)c(Cl)cc1Cl -9.48%
CCc1ccc(-c2nc(CS(=O)CC(=O)NCc3cccnc3)c(C)o2)cc1 (configuration not stated) -5.61%
COc1ccc(OC)c(NC(=S)NCc2cccnc2)c1 -11%
COc1ccc(OC)c(NC(=O)CSc2nc3ccccc3cc2Cc2ccccc2)c1 2.64%
COc1ccc(N(CC(=O)NCc2ccc(F)cc2)C(=O)Cn2nnc(-c3ccc(C)o3)n2)cc1OC 3.23%
O=C(Cn1cnc2c(nnn2Cc2ccc(Cl)cc2)c1=O)N1CCCc2ccccc21 -4.06%
CCN(c1ccccc1)S(=O)(=O)c1ccc(Cl)c(C(=O)N(CC2CCCO2)C2CCS(=O)(=O)C2)c1 (configuration not stated) -4.73%
O=C(O)c1csc(-c2ccccc2)n1 2.65%
Cc1cc(C(=O)CN2CCC(C)CC2)c(C)n1-c1ccccc1F 3.3%
Cc1cc(/C=C2\SC(=S)N(Cc3ccco3)C2=O)c(C)n1-c1ccccc1 -3.22%
c1ccc(-c2nn[nH]n2)nc1 0.524%
O=C(CCCNC(=O)/C(=C\c1ccccc1F)NC(=O)c1ccccc1)OCc1ccccc1 12.5%
COc1ccccc1NS(=O)(=O)c1ccc(C)c(C(N)=O)c1 2.29%
COc1ccc(C)cc1S(=O)(=O)Nc1cc2c3c(c1)CCC(=O)N3CCC2 4.91%
CN(C)c1ccc(-c2nc3n(n2)C(c2cccnc2)C2=C(CC(C)(C)CC2=O)N3)cc1 (configuration not stated) 8.15%
CCCn1c2ccccc2c2nnc(SCc3[nH]c(=O)[nH]c3C(=O)CCCCC(=O)OCC)nc21 -4.05%
CC(=O)NC(c1ccc(C)cc1)c1cc(Cl)c2cccnc2c1O (configuration not stated) 9.24%
Cc1cccc(NCc2ccc(O)c3ncccc23)c1C -5.05%
Oc1c(CN2CCOCC2)cc(COCc2ccccc2)c2cccnc12 94.7%
Cn1ncc([N+](=O)[O-])c1C(=O)Nc1ccccc1Cl -12.2%
CCN1C(=O)C(CC(=O)Nc2ccc(OC)cc2)N(Cc2ccc3c(c2)OCO3)C1=S (configuration not stated) -0.998%
Cc1cc(N=Nc2ccc(Cl)cc2)cc(CN2CCCC2)c1O -0.088%
COc1ccc(C(=O)NC(=S)N2CCNC(=O)C2CC(=O)OC(C)C)cc1 (configuration not stated) -8.04%
CCOC(=O)c1c(C)[nH]c(C(=O)COC(=O)C2=NNC(=O)CC2)c1C 9.83%
O=C(O)c1cc(S(=O)(=O)N(Cc2ccccc2)c2ccccc2Cl)ccc1Cl -9.49%
O=C(Nc1cccnc1)c1coc(=O)c2ccccc12 0.689%
CC(C)c1ccc(NC2(C#N)C(=O)Nc3ccccc32)cc1 (configuration not stated) -4.73%
O=C1SCC(c2ccccc2)=NN1Cc1ccccc1 5.45%
CCOc1ccc(NCc2nnc(SCC(=O)Nc3cc(C)on3)n2-c2ccc(OC)cc2)cc1 2.07%
CCOc1ccc(-n2c(O)c(/C=N/Nc3nnc(C)c(=O)[nH]3)c3ccccc3c2=O)cc1 3.96%
